Measured values as given in ChEMBL document CHEMBL3988442, “University of Dundee, Small-Polar-MMV Screening Library” (2021).
The whole screen tested about 48,000 compounds, of which about 13,000 (27%) showed an effect of 50% or more. The list shows a part of the results.

Each compound was assayed on Wolbachia pipientis (assay: Anti-Wolbachia Cell-Based Screen). Details: 5 µM.
Assay type: functional
Set-up: scale not given: in the data most compounds retested in dose-response had high values

Going from `O=C1CCC2(CCCN(C(=O)c3cscn3)C2)CN1CCc1c[nH]cn1` (configuration not stated) to `Cn1cccc1C(=O)N1CCC2(CCCN(CC3CC3)C2=O)C1` (configuration not stated), the “Percent Effect” value rises from -10.65% to 2.832%.

Going from `COCC[C@]1(O)CCN(C(=O)CCc2cnn(C)c2)C[C@H]1C` to `COCCCN1C(=O)CC[C@H]2CN(c3ccc(C(N)=O)cn3)CC[C@H]21`, the “Percent Effect” value falls from 4.52% to -7.977%.

Going from `O=C(O)C(F)(F)F.O=C([C@@H]1COC[C@H]2CN(C3CCCC3)C[C@H]21)N1CCCO1` to `Cn1cccc1C(=O)N[C@@H]1CN(Cc2cccs2)[C@@H]2COC[C@@H]21.O=C(O)C(F)(F)F`, the “Percent Effect” value falls from 17.11% to -0.8834%.

First: N#Cc1cccn(CCOc2ccc(Cl)cc2)c1=O
Second: CN(C)C(=O)[C@@H]1C[C@H]2OCC[C@H]2N(CCOc2ccc(Cl)cc2)C1.O=C(O)C(F)(F)F
The “Percent Effect” value of the first is lower: 1.787% for the first, 2.849% for the second.

Compared with `CCN(Cc1cccc(C(=O)Nc2ncc(C)s2)c1)[C@H]1COC[C@@H]1O`, `CCc1nnc(NC(=O)N(CCOC)Cc2ccc(C)o2)s1` is higher in “Percent Effect” value: -30.5% for the first, -17.47% for the second.

Compared with `COc1cccc(OCC(=O)Nc2cc(C)cnc2OC)c1`, `COc1cccc(OCC(=O)N(C)c2cccnc2)c1` is higher in “Percent Effect” value: -3.039% for the first, 104.9% for the second.

Going from `COc1cccc(OCC(=O)N(C)c2cccnc2N(C)C)c1` to `COc1ccc(CC(=O)N(C)c2cccnc2N(C)C)c(Cl)c1`, the “Percent Effect” value falls from 85.27% to 3.868%.

Going from `COc1cccc(OCCCc2cncc(C(N)=O)c2)c1` to `COc1cccc(OCC(=O)NS(=O)(=O)c2cc(F)ccc2F)c1`, the “Percent Effect” value falls from -6.464% to -14.39%.

Compared with `Cc1nc(C)n(CC2CCCCN2CCCC#N)n1` (configuration not stated), `Cc1n[nH]c(C2CN(CCNC3CCCCC3)CCO2)n1` (configuration not stated) is higher in “Percent Effect” value: 3.604% for the first, 13.35% for the second.

Going from `CN(CCCNC(=O)CN1CCS(=O)(=O)CC1)c1ccccc1` to `CCNS(=O)(=O)c1ccc(C)c(C(=O)N(C)Cc2ccccc2C)c1`, the “Percent Effect” value falls from 9.575% to -10.61%.

Compared with `COCC(=O)NCC1Cn2nnc(-c3ccncc3)c2CO1.O=C(O)C(F)(F)F` (configuration not stated), `COCC(=O)NC[C@H]1CC[C@H](c2nnc(-c3ccncc3)o2)CC1` is higher in “Percent Effect” value: -3.08% for the first, 130.9% for the second.

Going from `COCC(=O)NC[C@H]1CC[C@H](c2nnc(-c3cccnc3)o2)CC1` to `O=C(NC[C@H]1CC[C@H](c2nnc(-c3cccnc3)o2)CC1)C1CC1`, the “Percent Effect” value falls from 199.6% to 169.2%.

First: O=C(c1cccnc1)C1CCCN(c2nnc(C3CC3)o2)C1 (configuration not stated)
Second: c1cncc(-c2nnc([C@H]3CCN(CC4CC4)C3)o2)c1
The “Percent Effect” value of the first is lower: -9.968% for the first, 10.36% for the second.

Going from `COCC(=O)NC[C@@]1(COc2cccnc2)C[C@@H](O)[C@@H](O)C1.Cl` to `Cn1ccnc1COc1ccc(NC(=O)CCC2CCCO2)cc1` (configuration not stated), the “Percent Effect” value rises from -0.8237% to 7.737%.

First: c1cc(-c2nnc([C@H]3CCNC3)o2)ccn1
Second: c1cncc(-c2nnc([C@H]3CCN(CC4CCCCC4)C3)o2)c1
The “Percent Effect” value of the first is lower: -9.06% for the first, 11.75% for the second.

Going from `Cc1nc(C(C)C)sc1C(=O)N(C)Cc1nc(-c2ccccn2)no1` to `Cc1nc(CN(C)C(=O)c2cc(C)sc2NC(=O)C(C)(C)C)no1`, the “Percent Effect” value rises from -7.076% to -2.602%.

First: CC(CN(C)C(=O)c1cn(C)nc1-c1ccc(F)cc1F)C(=O)O (configuration not stated)
Second: CCCN(C)C(=O)c1cc(S(=O)(=O)NCC)ccc1C
The “Percent Effect” value of the first is higher: -1.433% for the first, -9.376% for the second.

Compared with `CCOc1ccc2nc(CN3CCC(CNC(C)=O)C3)ccc2c1` (configuration not stated), `Cc1nonc1CC(=O)N1C[C@@H]2CC[C@H](C1)N(Cc1ccccc1)C2=O` is lower in “Percent Effect” value: 0.9569% for the first, -22.99% for the second.

Compared with `Fc1cccc(-n2cccn2)c1NCc1nnc(C2CC2)o1`, `CCn1c(=O)n(Cc2nc(C3CC3)no2)c2ccccc21` is higher in “Percent Effect” value: -10.01% for the first, -1.691% for the second.

First: Cc1cc(C)n(C2CN(C(=O)Cn3c(C)cc(=O)c4ccccc43)C2)n1
Second: O=C(CSCC1CC1)N1C[C@@H]2CC[C@H](C1)N(Cc1ccccn1)C2=O
The “Percent Effect” value of the first is higher: 17.29% for the first, 4.164% for the second.

Compared with `CCn1cc2c(n1)CN(S(=O)(=O)Cc1ccccc1)CC2COC` (configuration not stated), `CCc1nc(Cn2c(=O)n(CC)c3ccccc32)no1` is lower in “Percent Effect” value: 10.82% for the first, -6.157% for the second.

Compared with `CN1CC(=O)N(C2CCC2)Cc2c(NC3CCNCC3)ncnc21`, `CN1CC(=O)N(C2CCNCC2)Cc2c(NC3CCC3)ncnc21` is lower in “Percent Effect” value: 107.9% for the first, 106.1% for the second.

Going from `CCn1c(=O)c2cc(S(N)(=O)=O)ccc2n(CC)c1=O` to `CCNS(=O)(=O)c1ccc2c(c1)c(=O)n(CC)c(=O)n2CC`, the “Percent Effect” value falls from 133.6% to 90.08%.

First: CCn1c(=O)n(CC)c2cc(S(N)(=O)=O)ccc21
Second: Cc1c(C(=O)N2CCC3(CCCN(CC4CC4)C3=O)C2)ccn1C (configuration not stated)
The “Percent Effect” value of the first is higher: 88.83% for the first, -5.125% for the second.

Going from `NC(=O)Cn1ccc(NC(=O)C2(c3cccc(Cl)c3)CC2)n1` to `Cc1cnc(CN(C)C2CCN(CC(=O)Nc3nncs3)C2)o1.O=C(O)C(F)(F)F` (configuration not stated), the “Percent Effect” value rises from -4.273% to 3.209%.

Compared with `CC(C(=O)Nc1ccnn1C(C)C)N1CCN(Cc2ccon2)CC1` (configuration not stated), `Cc1nonc1CC(=O)N1CCC2(CCCN(C3CCOCC3)C2=O)C1` (configuration not stated) is higher in “Percent Effect” value: 9.174% for the first, 111.8% for the second.

First: c1cnc(N2C[C@H]3CCC[C@@H](CN4CCCC4)[C@H]3C2)nc1
Second: Cc1nccnc1CN1CCC2(CCCN(C3CCOCC3)C2=O)C1 (configuration not stated)
The “Percent Effect” value of the first is lower: -23.6% for the first, 1.539% for the second.

First: CC(C)N1CCCC2(CCN(C(=O)COCC(F)(F)C(F)F)C2)C1=O (configuration not stated)
Second: O=C(COCC(F)(F)C(F)F)N1CCC2(CCCN(CCO)C2=O)C1 (configuration not stated)
The “Percent Effect” value of the first is higher: -9.489% for the first, -15.14% for the second.

Going from `CN1CCN(C(=O)N2CCC3(CCCN(C4CCOCC4)C3=O)C2)CC1` (configuration not stated) to `CCOC(=O)N1CCC2(CCCN(C3CCOCC3)C2=O)C1` (configuration not stated), the “Percent Effect” value rises from 106.4% to 112%.

Compared with `Cc1cc(C(=O)N2CCC3(CCCN(CC4CC4)C3=O)C2)c(C)n1C` (configuration not stated), `COCCOCC(=O)N1CCC2(CCCN(C3CCOCC3)C2=O)C1` (configuration not stated) is higher in “Percent Effect” value: -3.042% for the first, 121% for the second.

Compared with `CS(=O)(=O)CCN1CCC2(CCCN(C3CCOCC3)C2=O)C1` (configuration not stated), `c1ncc2c(n1)CN(CC1CCCCO1)CC2` (configuration not stated) is lower in “Percent Effect” value: -2.931% for the first, -13.48% for the second.
